Potency data for 40 molecules are collected here from PubChem BioAssay (Tox21).

Molecules are shown by their SMILES. Records with an inconclusive call do not appear. A call without a number means that no potency is given here. Active and inactive are the calls of the source. Unless noted, the call rests on the fitted dose curve; in most records, active means well fitted curve in the direction sought with a large enough effect in the repeat runs; inconclusive means weak or mixed curves; inactive means no such curve, though single readings can be large; an effect the other way counts as inactive or inconclusive.

The subject of the first assay is estrogen-related receptor alpha (ERRalpha) with PGC-1alpha coactivator, human. The assay can be described thus: qHTS assay to identify small molecule antagonists of the estrogen related receptor signaling pathway with the pleiotropic PPARgamma coactivator (PGC) (AID 1224821; calls by dose curve; further: nearly all actives have a fitted effect of over 50% in size; further: potency means the concentration at half of the fitted maximal effect). As to conditions: ERR/PGC reporter cell line, luciferase, antagonist mode; series mostly up to 46.1 µM. Summed up: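 Luminescent read-out (One-Glo, 30 min at room temperature) following 18 h treatment of PGC/ERR cells at 37 C with compounds delivered in DMSO. Cells had settled 6 h at 37 C/5% CO2 before dosing.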
For `O=[N+]([O-])c1ccc2nc(N3CCNCC3)ccc2c1`, the Potency entry is “inactive”.
Take `NC(CCCCCP(=O)(O)O)C(=O)O` (stereo not given): the Potency entry was “inactive”.
Consider `NCCc1c[nH]c2ccc(C(N)=O)cc12`, for which the Potency entry was “inactive”.
On the same count and under the same terms, to `C[C@H](Cc1ccc2c(c1)OC(C(=O)O)(C(=O)O)O2)NC[C@H](O)c1cccc(Cl)c1` belongs “inactive”.
In the case of `Clc1cc(I)cc(Cl)c1NC1=NCCN1`, the Potency entry was “inactive”.
With `c1ccc(C2(c3ccccc3)CC2C2=NCCN2)cc1` (stereo not given), the Potency entry is “inactive”.
On the same count and under the same terms, to `NC(N)=NOCC[C@H](N)C(=O)O` belongs “inactive”.
Same read-out and setting: to `CC(=O)NBr` belongs “inactive”.
The same measure, in the same setting: next, `O=C1/C(=C/c2ccccc2)C[C@@]2(O)[C@H]3Cc4ccc(O)c5c4[C@@]2(CCN3CC2CC2)[C@H]1O5`: 2.2 µM (active); `C[N+](C)(C)CC#CCN1CCCC1=O`: “inactive”.
As to `C[N+]1(C)C2CCC1CC(OC(=O)c1c[nH]c3ccccc13)C2` (stereo not given), the Potency result was “inactive”.
For `NCCc1c[nH]c2ccc(O)cc12`, the Potency entry is “inactive”.
On the same count and under the same terms, to `NCc1cc(=O)[nH]o1` belongs “inactive”; to `NCC(CP(=O)(O)O)c1ccc(Cl)cc1` (stereo not given), “inactive”.
For the molecule `CCCCCN(C)CCC(O)(P(=O)(O)O)P(=O)(O)O`, the Potency result was “inactive”.
Still for that read-out and setting: to `NCCCP(=O)(O)O` belongs “inactive”; to `Oc1ccc2c3c1O[C@H]1c4[nH]c5ccccc5c4C[C@@]4(O)C(C2)N(CC2CC2)CCC314` (stereo not given in full), “inactive”; to `Nc1ncnc2c1ncn2[C@@H]1O[C@H](COP(=O)(O)CP(=O)(O)OP(=O)(O)O)C(O)[C@H]1O` (stereo not given in full), “inactive”.
Same read-out and setting: next, `O=P(O)(O)C(Cl)(Cl)P(=O)(O)O`: “inactive”.
Still for that read-out and setting: to `C[N+]1(C)CCC(OC(=O)C(c2ccccc2)c2ccccc2)CC1` belongs “inactive”.

System in a further assay: not listed separately
The assay can be described thus: qHTS assay to identify small molecule antagonists of the estrogen related receptor signaling pathway with the pleiotropic PPARgamma coactivator (PGC) cell viability counter screen (AID 1224822; further: potency means the concentration at half of the fitted maximal effect). To be noted: ERR/PGC reporter cell line viability counter screen; series mostly up to 46.1 µM. Summed up: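 qHTS format, DMSO compound stocks pin-transferred onto PGC/ERR cells 6 h after plating; 17.5 h exposure at 37 C, then CellTiter-Fluor fluorescence.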
Background: In qHTS, concentration-response curves come from the screen itself.
`CCCN1CCC[C@@H](c2cccc(O)c2)C1`: the Potency result was “inactive”.
On the same count and under the same terms, to `CC1OC1P(=O)(O)O` (stereo not given) belongs “inactive”; to `CC(C)Oc1cccnc1N(C)C1CCN(Cc2ccccc2)CC1`, “inactive”; to `COc1ccc2c(c[n+](C)c3c4cc5c(cc4ccc23)OCO5)c1OC`, 5.11 µM (active).
Still for that read-out and setting: next, `C[C@]12N[C@H](Cc3ccccc31)c1ccccc12`: “inactive”.
The same measure, in the same setting: to `CCCN(CCC)C1Cc2cc(OC)c(OC)cc2C1` belongs “inactive”; to `C[N+]1(C)CCc2cc3c(cc2[C@H]1[C@@H]1OC(=O)c2c1ccc1c2OCO1)OCO3`, “inactive”; to `CCCN1CC[C@@H]2c3cc(O)ccc3CC[C@@H]21`, “inactive”.
With `CC(=O)OCC1=C(C(=O)[O-])N2C(=O)[C@@H](NC(=O)CCC[C@@H](N)C(=O)[O-])[C@H]2SC1.[Zn+2]`, the Potency result was “inactive”.
The same measure, in the same setting: to `CC(C)(C)c1o[nH]c(=O)c1CC(N)C(=O)O` (stereo not given) belongs “inactive”.
Still for that read-out and setting: next, `Nc1ccc(CCN2CCN(c3cccc(C(F)(F)F)c3)CC2)cc1`: “inactive”; `CNCCc1c[nH]c2ccc(O)cc12`: “inactive”; `N[C@@]1(C(=O)O)CC[C@@H](C(=O)O)C1`: “inactive”.
The same measure, in the same setting: to `CC(C)NP(=O)(NC(C)C)OP(=O)(NC(C)C)NC(C)C` belongs “inactive”; to `COc1ccc(CNC(=O)/C=C/c2ccc3[nH]cc(CCN(C)C)c3c2)cc1`, “inactive”.
Regarding `CCn1cc(C(=O)O)c(=O)c2ccc(C)nc21`, the Potency entry was “inactive”.
Still for that read-out and setting: next, `CC12NC(Cc3ccccc31)c1ccccc12` (stereo not given): “inactive”; `CCOC(=O)c1ncn2c1[C@@H]1CCCN1C(=O)c1cc(OC)ccc1-2`: “inactive”.
Same read-out and setting: next, `c1ccc2c(N3CCNCC3)cccc2c1`: “inactive”; `NC(C(=O)O)c1cc(=O)[nH]o1` (stereo not given): “inactive”; `O=[N+]([O-])c1ccc2nc(N3CCNCC3)ccc2c1`: “inactive”.
Same read-out and setting: next, `NC(CCCCCP(=O)(O)O)C(=O)O` (stereo not given): “inactive”; `NCCc1c[nH]c2ccc(C(N)=O)cc12`: “inactive”; `C[C@H](Cc1ccc2c(c1)OC(C(=O)O)(C(=O)O)O2)NC[C@H](O)c1cccc(Cl)c1`: “inactive”.
Take `Clc1cc(I)cc(Cl)c1NC1=NCCN1`: the Potency result is “inactive”.
The same measure, in the same setting: to `c1ccc(C2(c3ccccc3)CC2C2=NCCN2)cc1` (stereo not given) belongs “inactive”; to `NC(N)=NOCC[C@H](N)C(=O)O`, “inactive”.
The same measure, in the same setting: to `CC(=O)NBr` belongs “inactive”.
As to `O=C1/C(=C/c2ccccc2)C[C@@]2(O)[C@H]3Cc4ccc(O)c5c4[C@@]2(CCN3CC2CC2)[C@H]1O5`, the Potency is 6.19 µM (active).
Same read-out and setting: to `C[N+](C)(C)CC#CCN1CCCC1=O` belongs “inactive”.
Consider `C[N+]1(C)C2CCC1CC(OC(=O)c1c[nH]c3ccccc13)C2` (stereo not given), for which the Potency result is “inactive”.
Still for that read-out and setting: next, `NCCc1c[nH]c2ccc(O)cc12`: “inactive”.
Turning to `NCc1cc(=O)[nH]o1`, the Potency result is “inactive”.
For `NCC(CP(=O)(O)O)c1ccc(Cl)cc1` (stereo not given), the Potency result is “inactive”.
Same read-out and setting: to `CCCCCN(C)CCC(O)(P(=O)(O)O)P(=O)(O)O` belongs “inactive”; to `NCCCP(=O)(O)O`, “inactive”.
The same measure, in the same setting: to `Oc1ccc2c3c1O[C@H]1c4[nH]c5ccccc5c4C[C@@]4(O)C(C2)N(CC2CC2)CCC314` (stereo not given in full) belongs “inactive”.
On the same count and under the same terms, to `Nc1ncnc2c1ncn2[C@@H]1O[C@H](COP(=O)(O)CP(=O)(O)OP(=O)(O)O)C(O)[C@H]1O` (stereo not given in full) belongs “inactive”.
Regarding `O=P(O)(O)C(Cl)(Cl)P(=O)(O)O`, the Potency entry is “inactive”.
Same read-out and setting: next, `C[N+]1(C)CCC(OC(=O)C(c2ccccc2)c2ccccc2)CC1`: “inactive”.

System in another assay: not listed separately
The experiment in a line: qHTS assay to identify small molecule agonists of the estrogen related receptor signaling pathway with the pleiotropic PPARgamma coactivator (PGC) (AID 1224823). To be noted: ERR/PGC reporter cell line, luciferase agonist mode; series mostly up to 46.1 µM. Summed up: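 Steps: plate PGC/ERR cells at 2,000 cells/well; incubate 6 h, 37 C/5% CO2; pin-transfer compounds (DMSO); incubate 18 h, 37 C; add One-Glo; 30 min RT; read luminescence.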
As for `CCCN1CCC[C@@H](c2cccc(O)c2)C1`, the Potency result was “inactive”.
`CC1OC1P(=O)(O)O` (stereo not given): the Potency result was “inactive”.
Same read-out and setting: next, `CC(C)Oc1cccnc1N(C)C1CCN(Cc2ccccc2)CC1`: “inactive”; `COc1ccc2c(c[n+](C)c3c4cc5c(cc4ccc23)OCO5)c1OC`: “inactive”.
Same read-out and setting: next, `C[C@]12N[C@H](Cc3ccccc31)c1ccccc12`: “inactive”; `CCCN(CCC)C1Cc2cc(OC)c(OC)cc2C1`: “inactive”; `C[N+]1(C)CCc2cc3c(cc2[C@H]1[C@@H]1OC(=O)c2c1ccc1c2OCO1)OCO3`: “inactive”.
Same read-out and setting: next, `CCCN1CC[C@@H]2c3cc(O)ccc3CC[C@@H]21`: “inactive”.
For `CC(=O)OCC1=C(C(=O)[O-])N2C(=O)[C@@H](NC(=O)CCC[C@@H](N)C(=O)[O-])[C@H]2SC1.[Zn+2]`, the Potency result is “inactive”.
On the same count and under the same terms, next, `CC(C)(C)c1o[nH]c(=O)c1CC(N)C(=O)O` (stereo not given): “inactive”.
Regarding `Nc1ccc(CCN2CCN(c3cccc(C(F)(F)F)c3)CC2)cc1`, the Potency entry is “inactive”.
For the molecule `CNCCc1c[nH]c2ccc(O)cc12`, the Potency entry was “inactive”.
The same measure, in the same setting: next, `N[C@@]1(C(=O)O)CC[C@@H](C(=O)O)C1`: “inactive”; `CC(C)NP(=O)(NC(C)C)OP(=O)(NC(C)C)NC(C)C`: “inactive”.
Turning to `COc1ccc(CNC(=O)/C=C/c2ccc3[nH]cc(CCN(C)C)c3c2)cc1`, the Potency result is “inactive”.
On the same count and under the same terms, next, `CCn1cc(C(=O)O)c(=O)c2ccc(C)nc21`: “inactive”.
Still for that read-out and setting: next, `CC12NC(Cc3ccccc31)c1ccccc12` (stereo not given): “inactive”; `CCOC(=O)c1ncn2c1[C@@H]1CCCN1C(=O)c1cc(OC)ccc1-2`: “inactive”.
Same read-out and setting: next, `c1ccc2c(N3CCNCC3)cccc2c1`: “inactive”; `NC(C(=O)O)c1cc(=O)[nH]o1` (stereo not given): “inactive”.
`O=[N+]([O-])c1ccc2nc(N3CCNCC3)ccc2c1`: the Potency result was “inactive”.
Same read-out and setting: next, `NC(CCCCCP(=O)(O)O)C(=O)O` (stereo not given): “inactive”; `NCCc1c[nH]c2ccc(C(N)=O)cc12`: “inactive”; `C[C@H](Cc1ccc2c(c1)OC(C(=O)O)(C(=O)O)O2)NC[C@H](O)c1cccc(Cl)c1`: “inactive”.
On the same count and under the same terms, next, `Clc1cc(I)cc(Cl)c1NC1=NCCN1`: “inactive”; `c1ccc(C2(c3ccccc3)CC2C2=NCCN2)cc1` (stereo not given): “inactive”; `NC(N)=NOCC[C@H](N)C(=O)O`: “inactive”.
For the molecule `CC(=O)NBr`, the Potency entry was “inactive”.
The same measure, in the same setting: next, `O=C1/C(=C/c2ccccc2)C[C@@]2(O)[C@H]3Cc4ccc(O)c5c4[C@@]2(CCN3CC2CC2)[C@H]1O5`: “inactive”; `C[N+](C)(C)CC#CCN1CCCC1=O`: “inactive”.
The same measure, in the same setting: next, `C[N+]1(C)C2CCC1CC(OC(=O)c1c[nH]c3ccccc13)C2` (stereo not given): “inactive”.
On to `NCCc1c[nH]c2ccc(O)cc12`, for which the Potency entry is “inactive”.
On the same count and under the same terms, to `NCc1cc(=O)[nH]o1` belongs “inactive”; to `NCC(CP(=O)(O)O)c1ccc(Cl)cc1` (stereo not given), “inactive”; to `CCCCCN(C)CCC(O)(P(=O)(O)O)P(=O)(O)O`, “inactive”.
Still for that read-out and setting: to `NCCCP(=O)(O)O` belongs “inactive”; to `Oc1ccc2c3c1O[C@H]1c4[nH]c5ccccc5c4C[C@@]4(O)C(C2)N(CC2CC2)CCC314` (stereo not given in full), “inactive”.
The same measure, in the same setting: next, `Nc1ncnc2c1ncn2[C@@H]1O[C@H](COP(=O)(O)CP(=O)(O)OP(=O)(O)O)C(O)[C@H]1O` (stereo not given in full): “inactive”.
In the case of `O=P(O)(O)C(Cl)(Cl)P(=O)(O)O`, the Potency result was “inactive”.
The same measure, in the same setting: to `C[N+]1(C)CCC(OC(=O)C(c2ccccc2)c2ccccc2)CC1` belongs “inactive”.
